Assay outcomes deposited in PubChem BioAssay by several laboratories.
iPSC survival up – enhancers of human iPSC single-cell survival; hiPSC single-cell survival, ATPlite luminescence; 100% = ROCK inhibitor wells, 0% = DMSO; survival enhancement, % at 20 µM; hit rate 0.044% among 360,000; in the data active means survival enhancement above about 18%;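 further: cells exposed to compounds for 16 hours before the ATP read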
HIF-2a block – blocks HIF-2a reporter activity; 786-0 RCC cells HIF-2a reporter, luciferase luminescence, overnight; inhibition, % at 18.8 µM; hit rate 0.72% among 360,000; AID 624352;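 active means inhibition of the luminescence signal of 40% or more relative to plate controls, in a single-dose primary screen at 18.75 µM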
LGR2 inh – Drosophila LGR2 receptor signaling inhibition. HEK293 LGR2, CRE-luciferase, bursicon-stimulated, 4 h. inhibition, % at 9.99 µM. hit rate 0.35% among 380,000;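 active means drop in luminescence signal, shown as inhibition above about 50% in the replicate tests, limit read from the data, passing the limit was not always enough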;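 further: agonist challenge used bursicon conditioned medium at about half maximal strength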
TWEAK Fn14 block – blocks TWEAK-Fn14 interaction in a reporter cell assay; TWEAK-stimulated Fn14 reporter cells, luciferase luminescence, 8 h; inhibition, % at 10 µM; hit rate 2% among 360,000; AID 1159606; in the data active means inhibition above about 50%
CF NFkB inh – inhibitors of cystic fibrosis induced NF-kB | inhibition, % at 5 µM | KKLEB NF-kB-GFP reporter, PAF-induced, GFP fluorescence overnight | hit rate 0.86% among 360,000 | AID 588850;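 active means at least 50% inhibition at 5 µM, scaled per plate between neutral and stimulator controls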;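 further: PAF is a Pseudomonas aeruginosa culture filtrate used as stimulus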
KKLEB tox – reduces viability of KKLEB cystic fibrosis airway cells; KKLEB CF airway cells viability, ATPlite luminescence, overnight; stronger effect = lower value; cells stimulated with P. aeruginosa culture filtrate; activity change (cytotoxicity), % at 5 µM; hit rate 0.36% among 360,000; AID 602141;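 active means corrected activity change at or below -50% at 5 µM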
Each line names hits and unclear results; the compound was inactive in the other large screens; ! = not confirmed by another sample. This is a sample that favours compounds with a hit; in the whole collection about 2.3% have one here.

O=C1CSC(=NC(=O)c2ccccc2)N1	TWEAK Fn14 block 69.2
Cc1ccc(S(=O)(=O)N[C@H](C(=O)OCC(=O)NC(=O)Nc2ccc3c(c2)OCCO3)C(C)C)cc1	none
O=C(CSc1nc2ccccc2o1)Nc1nc2c(s1)CCCC2	TWEAK Fn14 block 89.4
CCOCCOC(=O)c1[nH]c2c(c1C)C(=O)CC(c1ccc(OC)c(OC)c1)C2 (configuration not stated)	none
C[C@H](CO)N1C[C@H](C)[C@H](CN(C)CC2CCCCC2)Oc2c(NS(=O)(=O)c3ccc(Cl)cc3)cccc2C1=O	none (no result: iPSC survival up, HIF-2a block, TWEAK Fn14 block, CF NFkB inh, KKLEB tox)
COC(=O)c1cc(C(=O)c2cc(Cl)ccc2O)coc1=N	TWEAK Fn14 block 70
COc1ccc2c3c([nH]c2c1)[C@@H](CO)N(C(=O)c1ccccn1)CC31CN(C(=O)C2CC2)C1	none (no result: iPSC survival up, HIF-2a block, TWEAK Fn14 block, CF NFkB inh, KKLEB tox)
O=C(C[C@@H]1C=C[C@@H](NS(=O)(=O)c2ccccc2F)[C@H](CO)O1)NCCCN1CCOCC1	none (no result: iPSC survival up, HIF-2a block, TWEAK Fn14 block, CF NFkB inh, KKLEB tox)
O=C(O)CCCN1C(=O)/C(=C\C(Cl)=C\c2ccccc2)SC1=S	HIF-2a block 94, TWEAK Fn14 block 102
COc1cc2c(c(OC)c1OC)-c1ccc(OC)c(=O)cc1C(NC(C)=O)CC2 (configuration not stated)	none
NC(=O)c1ccccc1N/C=C/C(=O)c1ccc(Cl)cc1	none (no result: LGR2 inh)
CC(C)(C)c1ccc(C(=O)Nc2cccc3c(=O)[nH][nH]c(=O)c23)cc1	TWEAK Fn14 block 80
COc1cccc(/C=C2\SC(=S)N(CCCC(=O)Nc3cc(C)on3)C2=O)c1	none
CCN(CC(O)Cn1c2ccccc2c2ccccc21)S(=O)(=O)c1ccc(C)cc1 (configuration not stated)	none (no result: LGR2 inh)
CCCOCCOC(=O)c1[nH]c2c(c1C)C(=O)CC(c1cc(OC)ccc1OC)C2 (configuration not stated)	CF NFkB inh 54
Cc1ccc(C(=O)/C=C/Nc2ccccc2C(N)=O)cc1	TWEAK Fn14 block 58, KKLEB tox -56 (no result: LGR2 inh)
C[C@@H]1CN([C@@H](C)CO)C(=O)c2cccc(NC(=O)Nc3cccc4ccccc34)c2O[C@@H]1CN(C)Cc1ccc(C(=O)Nc2ccccc2N)cc1	none (no result: iPSC survival up, HIF-2a block, TWEAK Fn14 block, CF NFkB inh, KKLEB tox)
O=[N+]([O-])c1ccc(O)c(/C=N/NC(=S)Nc2ccc(Cl)cc2Cl)c1	TWEAK Fn14 block 71
COc1cccc(OC)c1C1=CC(=O)C[C@H](c2ccc3c(c2)OCO3)C1	none
O=C(/C=C/c1ccccc1O)c1ccco1	none
COc1cccc2c1C(=O)O/C2=C/c1ccc2c(c1)OCO2	LGR2 inh 62, TWEAK Fn14 block 63, KKLEB tox -73
Cc1noc(C)c1S(=O)(=O)Nc1ccc2c(c1)C(=O)N([C@H](C)CO)C[C@@H](C)[C@@H](CN(C)CC1CCCCC1)O2	none (no result: iPSC survival up, HIF-2a block, TWEAK Fn14 block, CF NFkB inh, KKLEB tox)
O=C(CN(c1cccc([N+](=O)[O-])c1)S(=O)(=O)c1ccccc1)NCc1cccnc1	none
COc1ccc(CN(C)C[C@H]2OCCCC[C@H](C)Oc3ccc(NS(=O)(=O)c4ccc(C)cc4)cc3C(=O)N([C@H](C)CO)C[C@@H]2C)cc1	none (no result: iPSC survival up, HIF-2a block, TWEAK Fn14 block, CF NFkB inh, KKLEB tox)
COc1ccc(NC(=O)N(C)C[C@H]2Oc3c(NS(=O)(=O)c4cccs4)cccc3C(=O)N([C@H](C)CO)C[C@H]2C)cc1	none (no result: iPSC survival up, HIF-2a block, TWEAK Fn14 block, CF NFkB inh, KKLEB tox)
S=C1SCN(Cc2ccccc2)CN1Cc1ccccc1	none
O=C(Nc1ccc(NC(=O)C2CC2)cc1)c1ccco1	none
COc1ccc(/C=C2/SC(=S)N(CCCC(=O)Nc3ccc(O)cc3)C2=O)cc1OC	HIF-2a block 42
Cc1[nH]c2ccccc2c1/C=N\NC(=O)c1ccccc1Cl	none
C[C@H](CO)N1C[C@H](C)[C@H](CN(C)C(=O)C2CC2)Oc2ncc(C#CCc3ccccc3)cc2C1=O	none (no result: iPSC survival up, HIF-2a block, TWEAK Fn14 block, CF NFkB inh, KKLEB tox)
CS(=O)(=O)c1ccc(Sc2nc3ccccc3[nH]2)c([N+](=O)[O-])c1	none (no result: LGR2 inh)
Cc1ccc2c(c1)/C(=N/OS(=O)(=O)c1ccccc1)CCS2	none (no result: LGR2 inh)
N/C(=N\OC(=O)c1cc(Cl)ccc1Cl)c1ccccn1	TWEAK Fn14 block 74.8
CCOC(=O)c1c(CSC(=N)N)n(-c2ccc(C)cc2)c2cc(Br)c(OC(C)=O)cc12	TWEAK Fn14 block 92 (no result: LGR2 inh)
C[C@@H]1CN([C@H](C)CO)S(=O)(=O)c2ccc(C#C[C@@H](C)O)cc2O[C@@H]1CN(C)C(=O)CC1CC1	none (no result: iPSC survival up, HIF-2a block, TWEAK Fn14 block, CF NFkB inh, KKLEB tox)
C/C(=C\c1ccc(C(=O)O)cc1)c1ccc2c(c1)C(C)(C)CCC2(C)C	CF NFkB inh 91
Cc1ccc(C(C)C)cc1NC(=O)Nc1ccc([N+](=O)[O-])cc1	TWEAK Fn14 block 68.8
O=C(c1ccccc1)c1ccc2ccccc2c1	none
CCCCn1c(NC(=O)c2ccccc2)c(C#N)c2nc3ccccc3nc21	TWEAK Fn14 block 64.0 (no result: LGR2 inh)
CCOC(=O)c1c(NC(=O)CSc2nnc(-c3ccccc3)o2)sc(C(C)=O)c1C	none
CO[C@H]1/C=C/O[C@@]2(C)Oc3c(C)c(O)c4c(O)c(c(C=NN5CCN(C)CC5)c(O)c4c3C2=O)NC(=O)/C(C)=C\C=C\[C@H](C)[C@H](O)[C@@H](C)[C@@H](O)[C@@H](C)[C@H](OC(C)=O)[C@@H]1C	CF NFkB inh 55
N#CC(=Cc1ccc(-c2ccccc2)cc1)C(=O)c1ccccc1	none
Cc1[nH]c2ccccc2c1/C=N/NC(=O)C1CC1(c1ccccc1)c1ccccc1 (configuration not stated)	TWEAK Fn14 block 66
CCCN(CCC)S(=O)(=O)c1ccc(Cl)c([N+](=O)[O-])c1	LGR2 inh 84.1, CF NFkB inh 59.7, KKLEB tox -50.1
COc1ccc(-c2nnc(SCC(=O)Nc3sc4c(c3C#N)CCCC4)n2-c2ccccc2)cc1	CF NFkB inh 63, KKLEB tox -73
Cc1ccc(/C=C/C(=O)Nn2cnnc2)cc1	TWEAK Fn14 block 57 (no result: LGR2 inh)
COc1ccc2c(c1)CC/C(=C\Nc1ccc3c(c1)OCO3)C2=O	none
C/C(Cl)=C\Cn1c(O)c(N=NC(N)=S)c2cc(Br)ccc21	CF NFkB inh 56
COc1ccc2nc3cc(Cl)ccc3c(Nc3cc(C(C)C)c(O)cc3C)c2c1	TWEAK Fn14 block 63, KKLEB tox -56
COc1cccc2sc3cc(C#CC4(O)CCCCC4)ccc3c(=O)c12	LGR2 inh 98
O=[N+]([O-])c1ccc(O)c(/C=N/Nc2ccccn2)c1	CF NFkB inh 69, KKLEB tox -65
O=C1c2c(O)ccc(O)c2C(=O)c2c(NCCNCCO)ccc(NCCNCCO)c21	HIF-2a block 62.6, LGR2 inh 101.7, TWEAK Fn14 block 93.4!, CF NFkB inh 81.9!
